PubChem BioAssay (EPA / NIEHS)
Active and inactive are the calls of the source. How the source made its calls: active means hit-call score of the fitted dose curve at least 0.9, where 1 is the maximum; inactive means score below 0.9.

Experiment: APR_HepG2_MitoticArrest_24hr: Apredica 24-hour HepG2 Assay for Mitotic Arrest (AID 2282910)
Details: high-content imaging, actives raise or lower the signal
Procedure, shortened: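 HepG2 cells, 24 h exposure at 0.39-200 uM (10 concentrations, duplicate, 0.5% DMSO). Fixed, stained for phospho-histone H3 with Hoechst; imaged by high-content microscopy, bidirectional fit versus DMSO.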

| Compound | outcome | AC50 |
| --- | --- | --- |
| CC#C[C@]1(O)CC[C@H]2[C@@H]3CCC4=CC(=O)CCC4=C3[C@@H](c3ccc(N(C)C)cc3)C[C@@]21C | inactive | – |
| CCOC(=O)CC(O)(CC(=O)OCC)C(=O)OCC | inactive | – |
| CCCCCCCC(=O)O | inactive | – |
| CC[C@H](c1ccc(O)cc1)[C@@H](CC)c1ccc(O)cc1 | inactive | – |
| O=c1c(-c2ccc(O)cc2)coc2cc(O)ccc12 | inactive | – |
| CCCCC(CC)COC(=O)CCCCC(=O)OCC(CC)CCCC (stereo unspecified) | inactive | – |
| CC(C)(C)c1cccc(C(C)(C)C)c1O | inactive | – |
| CCCOc1sc(C(=O)N2CCC(c3cc(CN)ccc3F)CC2)c(C)c1Br | – | 5.77 µM (active) |
| NC(=O)N(O)[C@@H]1C=C[C@H](Oc2cccc(Oc3ccc(F)cc3)c2)C1 | inactive | – |
| NC(=O)N1C(=O)C(C(=O)c2cc(Cl)cs2)c2cc(F)c(Cl)cc21 (stereo unspecified) | – | 84.7 µM (active) |
| Cc1cc(C)c(O)c(C)c1 | inactive | – |
| Nc1cccc2c(N)cccc12 | – | 70.1 µM (active) |
| COCC(C)O (stereo unspecified) | inactive | – |
| c1ccc2c(c1)ccc1ccccc12 | inactive | – |
| CCCCC[C@H](O)CC(=O)CCc1ccc(O)c(OC)c1 | inactive | – |
| CC(C)CCCCCCOC(=O)CCCCC(=O)OCCCCCCC(C)C | inactive | – |

| Compound | outcome | AC50 |
| --- | --- | --- |
| O=C(/C=C/c1ccc(O)cc1)CC(=O)/C=C/c1ccc(O)cc1 | – | 24.6 µM (active) |
| OCCC(F)(F)C(F)(F)C(F)(F)C(F)(F)C(F)(F)C(F)(F)C(F)(F)C(F)(F)F | – | 24.1 µM (active) |
| C#C[C@]1(O)CC[C@H]2[C@@H]3CCC4=CC(=O)CC[C@@H]4[C@H]3CC[C@@]21C | inactive | – |
| CCc1nn(C2CCCCC2)c2cc(C3(C#N)CCC(C(=O)O)CC3)ccc12 (stereo unspecified) | inactive | – |
| OC1CCCCC1 | inactive | – |
| CCC(=C(c1ccc(O)cc1)c1ccc(OCCN(C)C)cc1)c1ccccc1 | inactive | – |
| CCc1ccc(CCOc2ccc(CC3SC(=O)NC3=O)cc2)nc1 (stereo unspecified) | inactive | – |
| CC(C)(C)c1ccc(O)c(C(C)(C)C)c1 | inactive | – |
| Oc1cccc(O)c1 | inactive | – |
| CN1CCN(c2ccccc2/C=C2\SCCN(c3ccc(Cl)c(Cl)c3)C2=O)CC1 | – | 7.46 µM (active) |
| COC(=O)CCCCC(=O)OC | inactive | – |
| COc1cc(CCC(=O)CC(=O)CCc2ccc(O)c(OC)c2)ccc1O | inactive | – |
| COCC(C)OCC(C)O (stereo unspecified) | inactive | – |
| CCN(CC)CCNc1ccc(CNC=O)c2sc3ccc(OC)cc3c(=O)c12 | – | 7.05 µM (active) |
| Cc1oc(-c2ccccc2)nc1CCOc1ccc(C[C@H](Nc2ccccc2C(=O)c2ccccc2)C(=O)O)cc1 | – | 84.9 µM (active) |
